The list is not random: actives were taken first. Their share in the collection is about 1.3%.
TcdB GH inh: TcdB glycohydrolase inhibitors, primary screen, biochemical, single point, plate reader. TcdB glycohydrolase enzymatic assay. inhibition, % at 9.99 µM. hit rate 0.24% among 350,000. AID 652162, 2013; in the data active = inhibition above about 10%
3CLpro inhibitor: SARS-CoV 3CLpro protease inhibitors, primary screen, biochemical, quenched FRET; inhibition, % at 6 µM; hit rate 0.14% among 290,000; recombinant SARS-CoV 3CLpro, quenched FRET peptide cleavage; Replicase polyprotein 1ab (Severe acute respiratory syndrome coronavirus), P0C6X7; in the data active = inhibition above about 12%
DUSP3 inh: VHR1 phosphatase inhibitors, primary screen, biochemical, absorbance, uHTS; Dual specificity protein phosphatase 3 (Homo sapiens), P51452; hit rate 0.52% among 290,000; recombinant VHR phosphatase, pNPP absorbance; inhibition, % at 13.3 µM; AID 1654, 2009; in the data active = inhibition above about 50%
Target sequence (P51452 whole entry, looked up): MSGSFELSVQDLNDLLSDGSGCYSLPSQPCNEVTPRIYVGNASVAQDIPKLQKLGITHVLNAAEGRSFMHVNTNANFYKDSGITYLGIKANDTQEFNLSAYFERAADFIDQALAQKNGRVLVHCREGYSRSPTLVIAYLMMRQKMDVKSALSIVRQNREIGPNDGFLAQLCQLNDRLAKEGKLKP
SSB-PriA inh: inhibitors of Klebsiella pneumoniae PriA binding to SSB C-terminal tail, primary screen, biochemical, AlphaScreen; PriA–SSB C-terminal tail interaction (Klebsiella pneumoniae); AlphaScreen SSBct-PriA binding, biotinylated peptide; hit rate 0.6% among 430,000; inhibition, % at 33 µM; in the data active = inhibition mostly above about 37%, no sharp cut-off; inactive = mostly below about 20%;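 also: plate controls were negative control peptide for no effect and reference peptide for full effect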
CCHFV vOTU inh: CCHFV vOTU protease inhibitors, primary screen, biochemical, Pep-AMC substrate, fluorescence. Crimean-Congo hemorrhagic fever virus L polyprotein viral ovarian tumor (vOTU) protease …. inhibition, % at 11.5 µM. hit rate 0.55% among 370,000. AID 651958, 2012; in the data active = inhibition above about 30%; also: 0% = vehicle wells with enzyme and 100% = no enzyme wells
Vc quorum ag-1: inducers of Vibrio cholerae quorum light production without autoinducers, primary screen, BH1578 luxS cqsA deficient, single point | hit rate 0.16% among 350,000 | activation, % at 18.7 µM | AID 588436, 2011 | V. cholerae BH1578 lux reporter, luminescence, 6 h; in the data active = activation mostly above about 9.7%, no sharp cut-off; inconclusive = no clear call, values can overlap the other calls; inactive = mostly below about 3.7%
Vc quorum ag-2: V. cholerae lux activation without autoinducers – BH1578 luxS cqsA deficient, cherry-pick, plate reader, dose response | shares compounds with Vc quorum ag-1 | V. cholerae BH1578 lux reporter, luminescence, 6 h | activation, % at 50 µM | 620 tested, under 10 active; call rule not given here
HeLa tox: HeLa cell cytotoxicity, dose response, cytotoxicity control, 24 h, dry powder; 25 tested, under 10 active; activity change, negative = cytotoxicity, % at 35 µM; shares compounds with Vc quorum ag-1; HeLa viability, CellTiter-Glo ATP luminescence;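 active = signal drop with fitted half-maximal concentration at or below twice the highest valid dose; inconclusive = flat curve with 30 to 70% loss, or poor fit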
Numbers without * were called inactive; i = inactive; ? = inconclusive; · = no result given; + = active, no number.

SMILES	TcdB GH inh	3CLpro inhibitor	DUSP3 inh	SSB-PriA inh	CCHFV vOTU inh	Vc quorum ag-1	Vc quorum ag-2	others
Cc1cccc(C(=O)N2c3ccccc3C(=O)OC2c2ccc3c(c2)OCO3)c1 (stereo unspecified)	·	2.6	21.4	-8.5	-0.8	32.1*	3.9
NC(=Nc1nc(CSc2ccc(Cl)cc2)cc(=O)[nH]1)Nc1cccc2ccccc12	·	·	·	-18.8	·	·	·
O=C(Cn1cc(-c2ccc(F)cc2)cn1)NC1CCN(c2ccc(C(F)(F)F)cn2)C1 (stereo unspecified)	·	·	·	1.0	·	·	·
O=C(Nn1cnc2c(cnn2-c2cccc(Cl)c2)c1=O)c1c(F)cccc1F	·	·	·	-8.0	·	·	·
COc1cccc([C@H](CNC(=O)c2ccoc2)OC)c1	·	·	·	-8.0	·	·	·
C=CCOc1nc2c(c(=O)n(C)c(=O)n2C)n1Cc1ccccc1Cl	·	3.4	16.2	-6.1	2.5	i	·
COc1ccc(NC(=O)Nc2c(C)nc3cc(C)ccn3c2=O)cc1OC	·	·	·	3.0	·	·	·
COc1cc(N2CCN(C(=O)c3ccccc3C(F)(F)F)CC2)nc(C)n1	·	·	·	-9.0	·	·	·
COc1cc(C(O)=C(C#N)c2nc3ccccc3s2)cc(OC)c1OC	·	·	·	0.0	·	·	·
O=C(C1CCN(c2cc(-n3ccnc3)ncn2)CC1)N1CCN(c2ccc(C(F)(F)F)cn2)CC1	·	·	·	-6.0	·	·	·
COc1ccc(CC(=O)NC(C)c2nnc(SCC(=O)c3ccc(OC)cc3)n2C)cc1 (stereo unspecified)	0.4	4.2	21.9	23.2	-9.2	i	·
COc1ccc(C(=O)COC(=O)CNC(=O)c2ccc(Cl)cc2Cl)c(OC)c1	-0.1	·	·	-3.0	-3.6	1.8	0.0
Cc1cccc(OCC(=O)N(C)CCc2ccccn2)c1	·	3.5	-28.9	-9.8	8.8	25.0*	0.3
O=C(O)c1cc(CN2CCOCC2)oc1-c1ccccc1	·	4.6	-4.7	-3.4	0.7	16.7*	0.8
Cc1ccc(C(=O)C(C)OC(=O)C2CCN(c3ccc(C(F)(F)F)cn3)CC2)cc1C (stereo unspecified)	1.1	·	·	-31.1	19.3	i	·
O=C(/C=C/c1ccc(OCCCF)cc1)NCc1ccc(Cl)cc1	·	1.1	16.7	-0.2	3.2	39.3*	5.1
O=C(COC(=O)C1CCC1)Nc1ccc(Oc2ccccc2)cc1	·	-0.7	6.3	-11.3	2.4	1.8	0.1
CCN(CC(=O)Nc1c(F)cccc1F)C(=O)C1CC(=O)N(c2ccccc2OC)C1 (stereo unspecified)	0.3	-4.5	14.0	8.2	-4.9	12.5	-0.2
COc1ccc(Cl)cc1NC(=O)COC(=O)c1cc(C)oc1C	-2.4	·	·	-4.2	26.6	+	589.1
Oc1ccc(C(=S)N2CCCCC2)cc1	·	-2.3	8.3	-11.9	-10.3	·	·
CC(C#N)On1c(SC(C)C#N)nc2ccccc2c1=O (stereo unspecified)	·	8.6	-1.9	-3.6	4.5	12.5	1.3
Nc1nc(SCc2nc3sc4c(c3c(=O)[nH]2)CCCC4)n[nH]1	·	3.1	-6.7	8.7	3.5	30.8*	0.9
COc1ccccc1NC(=O)COC(=O)c1cc2c(s1)CCC2	-0.2	·	·	-2.3	7.8	·	i	HeLa tox=4.5
O=C(COc1ccccc1F)NCCn1ccnc1-c1ncccn1	·	·	·	23.0	·	·	·
N#Cc1ccccc1NC(=O)c1ccccc1OCC(=O)Nc1ccc2c(c1)oc1ccccc12	2.0	-2.8	·	-7.6	-1.3	-0.4	·
SMILES	TcdB GH inh	3CLpro inhibitor	DUSP3 inh	SSB-PriA inh	CCHFV vOTU inh	Vc quorum ag-1	Vc quorum ag-2	others
CC(OC(=O)c1ccc(-n2cnnn2)cc1)C(=O)N(C)c1ccccc1 (stereo unspecified)	2.8	·	·	-14.4	-11.8	14.3	1.2
CCOC(=O)C1CCN(C(=O)Nc2ccc3c(c2)nc(C)n3C)CC1	1.8	-4.2	-25.9	-8.4	-3.8	?	-0.3
COc1ccccc1-c1cc2c(SCC(=O)Nc3c(C)cc(C)cc3C)nccn2n1	·	·	·	-22.0	·	·	·
COC(=O)[C@H]1C[C@H](C(=O)O)[C@@H](C)C1(C)C	-7.1	·	·	-16.3	21.2	25.1	0.1
CCn1nnnc1SCC(=O)c1ccc2c(c1)OCCO2	·	-1.7	43.0	-10.1	8.2	+	i
O=C(NCc1cccc2ccccc12)N1CCCC(COCc2ccccc2)C1 (stereo unspecified)	·	·	·	-3.0	·	·	·
COc1ccc(OC)c(NC(=O)COC(=O)c2cc3c(s2)CCC3)c1	0.5	-0.7	42.6	-12.7	-3.5	21.9	2.1
O=C1CCC/C1=C/Nc1ccc(Cl)cc1	0.2	6.8	24.5	-1.0	19.1	0.8	·
Cc1cc(C(=O)OCC(=O)Nc2c(Cl)cccc2C(F)(F)F)c(C)o1	0.2	·	·	-6.7	-2.6	9.3	0.6
O=C(CSc1nnc2ccccn12)c1ccc2c(c1)OCCO2	·	5.8	-13.1	5.0	17.4	+	i
CCOc1ccccc1N(C(C)=O)S(=O)(=O)c1ccc(Cl)cc1	1.1	3.1	-2.0	-3.6	-13.8	-0.4	·
COc1ccccc1NC(=O)COC(=O)c1ccc2c(c1)OCCO2	-0.5	·	·	-20.8	-3.0	52.2*	6.9
S=C(c1ccc(N2CCOCC2)cc1)N1CCCCC1	·	0.1	8.8	-6.2	10.4	19.8*	-0.2
CC1CCN(CCCn2c(=S)[nH]c3c(sc4ccc([N+](=O)[O-])cc43)c2=O)CC1	0.3	-0.6	22.3	3.1	10.3	-0.6	·
Cc1ccc(-n2c(=O)c3ccccc3c3ccccc3c2=O)c(C)c1	·	·	·	-10.0	·	·	·
Cc1cc(C)c(NC(=O)C(=O)NCCCCN2CCOC(c3ccccc3)C2)c(C)c1 (stereo unspecified)	·	·	·	0.0	·	·	·
CCCCCCCCOC(=O)C(NC(=O)CCC(=O)Nc1ccc(S(N)(=O)=O)cc1)C(O)c1ccccc1 (stereo unspecified)	·	7.4	-8.1	0.3	0.7	16.7*	0.1
COc1ccccc1NC(=O)COC(=O)c1oc2ccccc2c1C	2.5	3.0	6.2	-4.7	0.9	26.2*	27.2	HeLa tox=-4.6
O=C(Nc1nc(-c2ccco2)cs1)c1ccc(N2CCOCC2)nn1	·	·	·	-8.0	·	·	·
CCCCC(C(=O)O)C(C)CC(=O)Nc1cccc(C(=O)O)c1 (stereo unspecified)	·	1.0	17.9	-12.4	3.6	i	·
CCN1C(=O)Cc2cc(NC(=O)C3CC3)ccc21	·	·	·	18.0	·	·	·
CCC(CCC(=O)Nc1cccc(C(=O)O)c1)C(=O)O (stereo unspecified)	·	-3.0	4.4	1.1	-0.2	16.7*	0.5
CCOC(=O)Cn1nc(C)n(-c2ccc(C(C)C)cc2)c1=O	·	0.7	43.5	-16.7	-4.1	14.3	0.1
NC(=NNC(=O)c1cccc(F)c1)c1cc2ccccc2oc1=O	·	·	·	-7.0	·	·	·
O=c1[nH]c(C2CCN(S(=O)(=O)c3ccccc3C(F)(F)F)CC2)nc2c1nnn2Cc1ccccc1	0.7	12.2	12.2	0.9	-0.3	-0.8	·
COc1ccc(CC(=O)OCC(=O)NC2CCCCCC2)cc1OC	2.7	·	·	-6.0	7.0	-0.4	·
